Test systems include NCI-H23 lung; NCI-H226 lung; HOP-62 NSCLC; NCI-H460 lung; HOP-92 NSCLC; NCI-H522 lung; A549/ATCC NSCLC; 786-0 renal; COLO 205 colon.
Assay in all cases: NCI-60 one-dose screen, 48 h (100 = growth as untreated, 0 = no growth, -100 = all killed)
Conditions in all cases: 10 µM unless noted

Molecules are shown by their SMILES. The panel holds about 83,000 compounds, 20% with a hit somewhere; the sample as a whole holds those more often.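 Single-concentration screen, 48 h exposure, 96-well plates. Endpoint: percent growth. Below 10 = active.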 A number with no mark means an inactive call. Active and inactive are the calls of the source.

Turning to `CC[N+](CC)=c1cc2oc3cc(N(C)C)ccc3nc-2cc1C`, the growth in the assay with NCI-H23 lung is 8.14% (active); in the assay with NCI-H226 lung, 79%; with HOP-62 NSCLC, 18.3%; in the assay on NCI-H460 lung it was 36.4%; in the assay on HOP-92 NSCLC, 63.9%; in the assay on NCI-H522 lung, -43.8% (active). For the same compound, the growth was 36.5% with A549/ATCC NSCLC, 70.4% in the assay with 786-0 renal and -9.82% (active) in the assay on COLO 205 colon.

In the case of `C=C1C(=O)O[C@H]2[C@H]1CC/C(Cn1cc(CNC(=O)/C=C/c3c[nH]c4ccccc34)nn1)=C\CC[C@@]1(C)O[C@@H]21`, the growth in the assay with NCI-H23 lung was 100%; in the assay on NCI-H226 lung, 92.5%; with HOP-62 NSCLC it was 104%; with NCI-H460 lung, 98.1%; in the assay on HOP-92 NSCLC it was 82.9%; with NCI-H522 lung it was 16.4%. In addition, the growth in the assay on A549/ATCC NSCLC was 91.6%; with 786-0 renal, 102%; in the assay with COLO 205 colon it was 67.9%.

For the compound `FC(F)(F)c1cccc(-c2cn3c(ccc4ccccc43)n2)c1`, the growth with NCI-H23 lung is 79.3%; in the assay on NCI-H226 lung, 94.6%; with HOP-62 NSCLC, 76.7%; in the assay with NCI-H460 lung it was 97%; in the assay with HOP-92 NSCLC, 102%; in the assay on NCI-H522 lung, 81.8%. For the same compound, the growth in the assay with A549/ATCC NSCLC is 95.4%; in the assay with 786-0 renal, 101%; in the assay with COLO 205 colon, 109%.

`CNC(=S)NNC(=O)C1CC1`: the growth was 97.9% in the assay on NCI-H23 lung; 109% with NCI-H226 lung; 106% in the assay on HOP-62 NSCLC; 115% in the assay with NCI-H460 lung; 96% with HOP-92 NSCLC; 108% with NCI-H522 lung. Moreover, the growth in the assay on A549/ATCC NSCLC was 99.2%; in the assay with 786-0 renal, 97.2%; in the assay on COLO 205 colon it was 113%.

As for `O=C([O][Sn]([O]C(=O)c1ccccn1)([c]1ccccc1)[c]1ccccc1)c1ccccn1`, the growth with NCI-H23 lung is 55.2%; in the assay with NCI-H226 lung, 65.5%; in the assay on HOP-62 NSCLC, 98.9%; with NCI-H460 lung, 107%; in the assay on HOP-92 NSCLC it was 74.5%; in the assay with NCI-H522 lung, -68.7% (active). For the same compound, the growth is 103% in the assay with A549/ATCC NSCLC, 96.2% in the assay with 786-0 renal and 77.4% in the assay with COLO 205 colon.

In the case of `Nc1ncnc2c1c(-c1ccc(Oc3ccccc3)cc1)nn2C[C@@H]1SSC[C@@H]1O`, the growth in the assay with NCI-H23 lung is 28.8%; with NCI-H226 lung, 46.7%; with HOP-62 NSCLC, 48.8%; with NCI-H460 lung, -30.5% (active); in the assay with HOP-92 NSCLC, -4.45% (active); in the assay with NCI-H522 lung, -22.1% (active). Moreover, the values for the growth with A549/ATCC NSCLC, with 786-0 renal and in the assay with COLO 205 colon were 22.1%, 57.5% and 33.8%, respectively.

For the compound `COc1cc(Cn2cc3c(c2)-c2oncc2CC3)cc(OC)c1OC`, the growth is 15.7% with NCI-H23 lung; 17.7% in the assay on NCI-H226 lung; 42.1% with HOP-62 NSCLC; 3.87% (active) with NCI-H460 lung; 56.4% in the assay with HOP-92 NSCLC; -20% (active) in the assay on NCI-H522 lung. Moreover, the growth was 29.6% in the assay with A549/ATCC NSCLC, 12.8% with 786-0 renal and -67.2% (active) in the assay with COLO 205 colon.

Take `COc1ccc2c(c1)[nH]c(=O)c1c3cccc(F)c3cn21`: the growth in the assay with NCI-H23 lung was 46.8%; in the assay on NCI-H226 lung it was 45.3%; in the assay on HOP-62 NSCLC it was 53.1%; in the assay on NCI-H460 lung, 7.94% (active); in the assay with HOP-92 NSCLC, 69.4%; in the assay with NCI-H522 lung it was -4.04% (active). Moreover, the growth is 12.1% with A549/ATCC NSCLC, 44.3% in the assay with 786-0 renal and -20.8% (active) in the assay with COLO 205 colon.

Consider `NC1=C(/C(N)=N/O)C(c2ccccc2)c2ccc3ccccc3c2O1` (stereo unspecified), for which the growth in the assay with NCI-H23 lung was 28.7%; with NCI-H226 lung, 1.84% (active); in the assay with HOP-62 NSCLC, 26.2%; with NCI-H460 lung it was 1.37% (active); in the assay with HOP-92 NSCLC, 29.8%; with NCI-H522 lung, 5.81% (active). Besides, the growth with A549/ATCC NSCLC is 21.2%; in the assay with 786-0 renal, 29%; in the assay with COLO 205 colon, -5.32% (active).

For the compound `COc1cc(/C=C/C(=O)N2CCN(C(=O)/C=C/c3cc(OC)c(OC)c(OC)c3)CC2)cc(OC)c1OC`, the growth in the assay on NCI-H23 lung is 104%; with NCI-H226 lung, 100%; with NCI-H460 lung, 104%; with HOP-92 NSCLC, 99.7%; in the assay on NCI-H522 lung, 87.5%; in the assay with A549/ATCC NSCLC it was 105%. In addition, the growth in the assay on 786-0 renal was 96.8%; in the assay on COLO 205 colon, 109%.

In the case of `COc1ccc(-c2c(N)n[nH]c2-c2cc3c(c(OC)c2OC)OCO3)cc1`, the growth was 96.8% in the assay on NCI-H23 lung; 99.9% in the assay on NCI-H226 lung; 101% with HOP-62 NSCLC; 105% with NCI-H460 lung; 87.2% in the assay with HOP-92 NSCLC; 81.5% in the assay with NCI-H522 lung. The results for the growth in the assay on A549/ATCC NSCLC, with 786-0 renal and in the assay on COLO 205 colon were 97.1%, 105% and 101%, respectively.

As for `COC(OC)c1ccccc1`, the growth in the assay with NCI-H23 lung is 105%; with NCI-H226 lung it was 108%; with HOP-62 NSCLC it was 99.3%; in the assay on NCI-H460 lung it was 117%; in the assay on HOP-92 NSCLC it was 79.6%; in the assay on NCI-H522 lung, 101%. The growth with A549/ATCC NSCLC was 103%; in the assay with 786-0 renal, 95%; with COLO 205 colon, 107%.

As for `CCN(CC)CCC(CNc1ccnc2cc(Cl)ccc12)c1ccc(Cl)cc1` (stereo unspecified), the growth is 48.6% in the assay on NCI-H23 lung; 14.4% in the assay with NCI-H226 lung; 6.58% (active) in the assay on HOP-62 NSCLC; -12.4% (active) in the assay with NCI-H460 lung; -39.9% (active) in the assay with HOP-92 NSCLC; -59.1% (active) with NCI-H522 lung. The growth is 12.3% with A549/ATCC NSCLC, -59.1% (active) with 786-0 renal and -97.7% (active) with COLO 205 colon.
